In article PMC7862700, “An all-to-all approach to the identification of sequence-specific readers for epigenetic DNA modifications on cytosine”:

Key:
Test in all cases: DAPPL (digital affinity profiling via proximity ligation, sequencing); 10 mM Tris-HCl pH 7.5, 50 mM NaCl, 1 mM DTT, 4% glycerol, room temperature, 30 min; GST-TFs on glutathione beads, 16-mer random dsDNA library, 0.1% formaldehyde crosslink after washing; high values mean tight binding
FLI1 = target: T1, FLI1 (Homo sapiens, UniProt Q01543 1-452); details: protein: recombinant; tags: N-terminal GST; dsDNA, one strand shown
T1 sequence: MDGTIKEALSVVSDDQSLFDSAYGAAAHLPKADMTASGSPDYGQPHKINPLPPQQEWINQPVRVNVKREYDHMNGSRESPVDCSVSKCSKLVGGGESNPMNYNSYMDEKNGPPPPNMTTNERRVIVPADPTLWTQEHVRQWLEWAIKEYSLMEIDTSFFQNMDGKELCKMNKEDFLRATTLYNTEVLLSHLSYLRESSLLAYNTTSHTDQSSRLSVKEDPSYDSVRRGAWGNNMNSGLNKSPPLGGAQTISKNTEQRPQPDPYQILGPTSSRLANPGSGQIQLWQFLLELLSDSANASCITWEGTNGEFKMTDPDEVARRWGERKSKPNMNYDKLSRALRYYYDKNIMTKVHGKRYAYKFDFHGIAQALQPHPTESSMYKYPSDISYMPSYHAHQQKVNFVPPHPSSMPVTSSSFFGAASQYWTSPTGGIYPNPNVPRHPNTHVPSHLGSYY
Method in brief: (§1)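 Pools were built from human transcription factors expressed in yeast as GST fusions, captured on glutathione beads and DNA-barcoded, along with a tag-only sample. Incubation with 200 nmole of a 16-mer random double-stranded DNA library lasted 30 min at room temperature in Tris/NaCl/DTT/glycerol buffer, and was followed by washing, 0.1% formaldehyde crosslinking, proximity ligation, PCR amplification and Illumina NextSeq500 sequencing. Binding signal is the quotient of each hexamer's read frequency for a factor and its frequency for the tag-only sample.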

ELK1 = target: T2, ELK1 (Homo sapiens, UniProt P19419 1-428); details: protein: recombinant; tags: N-terminal GST; dsDNA, one strand shown
T2 sequence: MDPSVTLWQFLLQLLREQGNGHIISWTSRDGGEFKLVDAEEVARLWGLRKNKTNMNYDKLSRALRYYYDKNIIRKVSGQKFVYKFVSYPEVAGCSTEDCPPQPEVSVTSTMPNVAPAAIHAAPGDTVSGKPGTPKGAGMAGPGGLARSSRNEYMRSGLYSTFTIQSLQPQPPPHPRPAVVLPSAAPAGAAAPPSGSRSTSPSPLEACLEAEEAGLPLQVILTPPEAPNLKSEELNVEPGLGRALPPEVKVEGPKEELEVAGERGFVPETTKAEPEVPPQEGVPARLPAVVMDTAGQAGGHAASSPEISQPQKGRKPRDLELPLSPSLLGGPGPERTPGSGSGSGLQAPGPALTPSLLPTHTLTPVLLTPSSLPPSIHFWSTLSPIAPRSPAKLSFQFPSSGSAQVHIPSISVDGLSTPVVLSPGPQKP
Method in brief: as §1

GABPA = target: T3, GABPA (Homo sapiens, UniProt Q06546 1-454); details: protein: recombinant; tags: N-terminal GST; dsDNA, one strand shown
T3 sequence: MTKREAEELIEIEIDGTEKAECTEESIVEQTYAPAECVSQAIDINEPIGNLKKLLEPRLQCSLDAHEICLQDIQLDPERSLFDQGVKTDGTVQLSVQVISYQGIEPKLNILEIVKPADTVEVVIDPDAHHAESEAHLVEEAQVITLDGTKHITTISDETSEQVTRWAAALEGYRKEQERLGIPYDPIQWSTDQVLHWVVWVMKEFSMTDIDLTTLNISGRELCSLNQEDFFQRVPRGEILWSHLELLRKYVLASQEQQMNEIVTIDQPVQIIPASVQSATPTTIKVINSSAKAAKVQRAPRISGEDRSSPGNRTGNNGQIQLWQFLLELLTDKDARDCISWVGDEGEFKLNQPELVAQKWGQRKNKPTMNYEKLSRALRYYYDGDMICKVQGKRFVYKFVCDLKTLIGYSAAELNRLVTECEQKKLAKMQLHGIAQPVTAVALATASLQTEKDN
Method in brief: as §1

ERG = target: T4, ERG (Homo sapiens, UniProt P11308 1-479); details: protein: recombinant; tags: N-terminal GST; dsDNA, one strand shown
T4 sequence: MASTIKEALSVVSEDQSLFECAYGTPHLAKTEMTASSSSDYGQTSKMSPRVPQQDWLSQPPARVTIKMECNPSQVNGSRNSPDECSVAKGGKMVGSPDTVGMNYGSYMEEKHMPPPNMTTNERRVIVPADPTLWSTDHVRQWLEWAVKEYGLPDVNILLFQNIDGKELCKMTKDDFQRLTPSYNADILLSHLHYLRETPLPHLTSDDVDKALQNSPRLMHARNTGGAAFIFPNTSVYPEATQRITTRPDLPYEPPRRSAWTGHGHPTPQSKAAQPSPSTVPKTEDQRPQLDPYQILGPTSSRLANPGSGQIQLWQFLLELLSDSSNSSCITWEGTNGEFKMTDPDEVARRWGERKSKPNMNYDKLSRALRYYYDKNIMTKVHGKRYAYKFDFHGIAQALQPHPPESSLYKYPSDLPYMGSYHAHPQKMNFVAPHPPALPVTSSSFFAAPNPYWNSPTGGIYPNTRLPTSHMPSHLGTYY
Method in brief: as §1

ELF1 = ELF1 (Homo sapiens, UniProt P32519 1-619); details: protein: recombinant; tags: N-terminal GST; dsDNA, one strand shown
Sequence of ELF1 (P32519 whole entry): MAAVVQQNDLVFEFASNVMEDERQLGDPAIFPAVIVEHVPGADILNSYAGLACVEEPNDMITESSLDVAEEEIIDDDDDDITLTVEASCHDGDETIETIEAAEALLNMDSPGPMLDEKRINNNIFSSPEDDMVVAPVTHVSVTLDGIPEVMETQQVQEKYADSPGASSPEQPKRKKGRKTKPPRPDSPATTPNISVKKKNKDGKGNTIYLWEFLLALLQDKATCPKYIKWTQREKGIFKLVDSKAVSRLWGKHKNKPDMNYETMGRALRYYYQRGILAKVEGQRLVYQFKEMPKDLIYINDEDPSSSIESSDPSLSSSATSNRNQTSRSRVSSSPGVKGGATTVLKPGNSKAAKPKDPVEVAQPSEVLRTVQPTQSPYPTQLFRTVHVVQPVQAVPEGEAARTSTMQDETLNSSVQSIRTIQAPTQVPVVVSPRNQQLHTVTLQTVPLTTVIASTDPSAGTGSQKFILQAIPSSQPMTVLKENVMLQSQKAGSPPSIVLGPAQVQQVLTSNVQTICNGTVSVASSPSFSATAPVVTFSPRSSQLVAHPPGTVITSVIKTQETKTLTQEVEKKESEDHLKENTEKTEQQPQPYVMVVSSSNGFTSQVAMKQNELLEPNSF
Method in brief: as §1

EHF = target: T5, EHF (Homo sapiens, UniProt Q9NZC4 1-300); details: protein: recombinant; tags: N-terminal GST; dsDNA, one strand shown
T5 sequence: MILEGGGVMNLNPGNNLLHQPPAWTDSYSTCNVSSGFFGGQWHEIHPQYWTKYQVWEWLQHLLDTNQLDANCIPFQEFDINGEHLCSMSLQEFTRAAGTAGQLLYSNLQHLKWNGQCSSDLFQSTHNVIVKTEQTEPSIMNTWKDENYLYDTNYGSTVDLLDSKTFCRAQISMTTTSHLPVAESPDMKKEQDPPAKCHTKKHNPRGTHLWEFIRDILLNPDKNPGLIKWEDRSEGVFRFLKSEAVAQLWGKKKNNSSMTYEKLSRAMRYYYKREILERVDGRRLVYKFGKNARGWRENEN
Method in brief: as §1

SPI1 = SPI1 (Homo sapiens, UniProt P17947 1-270); details: protein: recombinant; tags: N-terminal GST; dsDNA, one strand shown
Method in brief: as §1

SPIB = SPIB (Homo sapiens, UniProt Q01892 1-262); details: protein: recombinant; tags: N-terminal GST; dsDNA, one strand shown
Sequence of SPIB (Q01892 whole entry): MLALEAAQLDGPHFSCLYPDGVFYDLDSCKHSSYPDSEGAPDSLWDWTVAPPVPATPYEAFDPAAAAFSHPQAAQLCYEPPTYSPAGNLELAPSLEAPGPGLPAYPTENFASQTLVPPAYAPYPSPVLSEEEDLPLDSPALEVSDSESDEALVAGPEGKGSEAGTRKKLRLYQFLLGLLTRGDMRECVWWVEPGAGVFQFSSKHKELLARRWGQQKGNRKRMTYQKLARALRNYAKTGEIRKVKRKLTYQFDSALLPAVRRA
Method in brief: as §1

ELK3 = target: T6, ELK3 (Homo sapiens, UniProt P41970 1-407); details: protein: recombinant; tags: N-terminal GST; dsDNA, one strand shown
T6 sequence: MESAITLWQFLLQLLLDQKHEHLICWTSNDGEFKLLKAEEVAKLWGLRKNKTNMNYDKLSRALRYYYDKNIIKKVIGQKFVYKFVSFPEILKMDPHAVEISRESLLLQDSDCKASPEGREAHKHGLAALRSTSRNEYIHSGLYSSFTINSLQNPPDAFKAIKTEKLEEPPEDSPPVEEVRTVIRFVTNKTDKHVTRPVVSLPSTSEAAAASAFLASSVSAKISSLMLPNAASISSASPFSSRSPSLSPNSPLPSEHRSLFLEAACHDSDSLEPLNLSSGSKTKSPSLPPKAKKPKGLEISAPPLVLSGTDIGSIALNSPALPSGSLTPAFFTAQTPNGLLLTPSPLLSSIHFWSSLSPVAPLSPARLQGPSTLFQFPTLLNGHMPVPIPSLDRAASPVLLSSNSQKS
Method in brief: as §1

ETV5 = ETV5 (Homo sapiens, UniProt P41161 1-510); details: protein: recombinant; tags: N-terminal GST; dsDNA, one strand shown
Sequence of ETV5 (P41161 whole entry): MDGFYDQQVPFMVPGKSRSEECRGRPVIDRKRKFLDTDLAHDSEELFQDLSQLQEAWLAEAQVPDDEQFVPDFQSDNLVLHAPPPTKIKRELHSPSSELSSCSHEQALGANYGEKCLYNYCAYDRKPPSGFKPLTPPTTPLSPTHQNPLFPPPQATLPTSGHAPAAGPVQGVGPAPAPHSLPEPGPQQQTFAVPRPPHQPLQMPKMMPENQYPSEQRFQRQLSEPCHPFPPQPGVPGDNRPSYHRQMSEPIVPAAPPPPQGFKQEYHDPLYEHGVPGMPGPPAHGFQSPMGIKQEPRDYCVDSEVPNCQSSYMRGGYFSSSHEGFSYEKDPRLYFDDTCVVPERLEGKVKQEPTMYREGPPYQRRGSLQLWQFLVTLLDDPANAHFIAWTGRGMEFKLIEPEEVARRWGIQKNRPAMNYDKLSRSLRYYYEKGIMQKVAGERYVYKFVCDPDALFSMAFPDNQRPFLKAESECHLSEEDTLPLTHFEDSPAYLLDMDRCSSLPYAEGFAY
Method in brief: as §1

HSF1 = HSF1 (Homo sapiens, UniProt Q00613 1-529); details: protein: recombinant; tags: N-terminal GST; chain copies: 3; dsDNA, one strand shown
Sequence of HSF1 (Q00613 whole entry): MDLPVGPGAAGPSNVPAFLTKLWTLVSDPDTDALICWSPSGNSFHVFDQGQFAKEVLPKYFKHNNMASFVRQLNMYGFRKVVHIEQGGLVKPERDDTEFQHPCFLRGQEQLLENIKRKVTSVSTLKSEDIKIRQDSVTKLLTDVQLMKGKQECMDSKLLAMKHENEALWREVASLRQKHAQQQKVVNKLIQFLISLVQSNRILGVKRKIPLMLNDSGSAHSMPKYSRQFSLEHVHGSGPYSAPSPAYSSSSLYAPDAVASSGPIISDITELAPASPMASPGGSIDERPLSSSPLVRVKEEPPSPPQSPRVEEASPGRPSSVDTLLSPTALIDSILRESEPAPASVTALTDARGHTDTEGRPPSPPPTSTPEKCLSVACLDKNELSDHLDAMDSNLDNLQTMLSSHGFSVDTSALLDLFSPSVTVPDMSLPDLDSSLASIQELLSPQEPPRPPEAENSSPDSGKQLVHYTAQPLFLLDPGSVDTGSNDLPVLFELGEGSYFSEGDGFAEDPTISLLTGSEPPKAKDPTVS
Method in brief: as §1

SPIC = target: T7, SPIC (Homo sapiens, UniProt Q8N5J4 1-248); details: protein: recombinant; tags: N-terminal GST; dsDNA, one strand shown
T7 sequence: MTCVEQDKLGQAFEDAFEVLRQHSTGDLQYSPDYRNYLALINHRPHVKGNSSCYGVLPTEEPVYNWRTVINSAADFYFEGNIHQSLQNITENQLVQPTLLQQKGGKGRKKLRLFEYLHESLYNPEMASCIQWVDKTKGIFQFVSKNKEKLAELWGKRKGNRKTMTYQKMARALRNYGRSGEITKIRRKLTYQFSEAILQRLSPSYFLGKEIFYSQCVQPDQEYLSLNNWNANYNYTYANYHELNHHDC
Method in brief: as §1

ELF4 = ELF4 (Homo sapiens, UniProt Q99607 1-663); details: protein: recombinant; tags: N-terminal GST; dsDNA, one strand shown
Sequence of ELF4 (Q99607 whole entry): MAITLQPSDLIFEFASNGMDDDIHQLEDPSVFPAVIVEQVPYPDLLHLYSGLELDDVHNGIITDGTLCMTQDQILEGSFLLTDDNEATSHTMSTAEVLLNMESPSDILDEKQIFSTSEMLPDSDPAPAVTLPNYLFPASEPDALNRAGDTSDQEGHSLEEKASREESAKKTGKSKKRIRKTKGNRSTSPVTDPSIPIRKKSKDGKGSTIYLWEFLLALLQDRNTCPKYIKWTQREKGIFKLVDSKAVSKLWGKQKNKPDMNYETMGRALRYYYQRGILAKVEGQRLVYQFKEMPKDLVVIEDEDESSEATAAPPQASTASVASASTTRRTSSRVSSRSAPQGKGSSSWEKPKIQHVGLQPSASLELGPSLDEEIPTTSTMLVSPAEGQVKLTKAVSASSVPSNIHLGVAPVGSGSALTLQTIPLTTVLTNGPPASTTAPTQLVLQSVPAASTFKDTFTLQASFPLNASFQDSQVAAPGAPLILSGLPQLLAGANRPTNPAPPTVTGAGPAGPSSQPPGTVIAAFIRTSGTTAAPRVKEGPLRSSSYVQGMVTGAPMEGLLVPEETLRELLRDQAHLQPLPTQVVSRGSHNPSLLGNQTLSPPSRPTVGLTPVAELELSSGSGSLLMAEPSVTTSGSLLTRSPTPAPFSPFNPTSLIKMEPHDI
Method in brief: as §1

ELK4 = target: T8, ELK4 (Homo sapiens, UniProt P28324-2 1-405); details: protein: recombinant; tags: N-terminal GST; dsDNA, one strand shown
T8 sequence: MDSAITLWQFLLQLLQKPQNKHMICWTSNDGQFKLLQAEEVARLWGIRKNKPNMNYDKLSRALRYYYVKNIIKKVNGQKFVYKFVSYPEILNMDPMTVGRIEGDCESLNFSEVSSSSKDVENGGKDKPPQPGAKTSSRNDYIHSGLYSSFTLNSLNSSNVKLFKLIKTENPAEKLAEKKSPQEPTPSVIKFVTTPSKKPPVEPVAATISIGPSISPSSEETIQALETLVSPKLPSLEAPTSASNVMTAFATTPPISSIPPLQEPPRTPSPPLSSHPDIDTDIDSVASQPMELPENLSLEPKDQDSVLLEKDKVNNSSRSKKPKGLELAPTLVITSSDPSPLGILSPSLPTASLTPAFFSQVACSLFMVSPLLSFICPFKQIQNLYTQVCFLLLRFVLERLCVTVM
Method in brief: as §1

ETV2 = target: T9, ETV2 (Homo sapiens, UniProt O00321 1-342); details: protein: recombinant; tags: N-terminal GST; dsDNA, one strand shown
T9 sequence: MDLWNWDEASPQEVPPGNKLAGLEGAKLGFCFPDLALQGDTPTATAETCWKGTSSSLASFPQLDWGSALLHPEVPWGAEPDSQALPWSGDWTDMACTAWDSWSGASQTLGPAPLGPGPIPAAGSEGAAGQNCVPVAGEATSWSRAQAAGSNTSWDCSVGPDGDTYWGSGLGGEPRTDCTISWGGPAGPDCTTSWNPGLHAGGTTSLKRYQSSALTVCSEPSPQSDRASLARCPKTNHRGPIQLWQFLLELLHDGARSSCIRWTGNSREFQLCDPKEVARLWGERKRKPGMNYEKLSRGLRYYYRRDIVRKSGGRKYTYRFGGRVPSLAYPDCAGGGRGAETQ
Method in brief: as §1

ELF3 = target: T10, ELF3 (Homo sapiens, UniProt P78545 1-371); details: protein: recombinant; tags: N-terminal GST; dsDNA, one strand shown
T10 sequence: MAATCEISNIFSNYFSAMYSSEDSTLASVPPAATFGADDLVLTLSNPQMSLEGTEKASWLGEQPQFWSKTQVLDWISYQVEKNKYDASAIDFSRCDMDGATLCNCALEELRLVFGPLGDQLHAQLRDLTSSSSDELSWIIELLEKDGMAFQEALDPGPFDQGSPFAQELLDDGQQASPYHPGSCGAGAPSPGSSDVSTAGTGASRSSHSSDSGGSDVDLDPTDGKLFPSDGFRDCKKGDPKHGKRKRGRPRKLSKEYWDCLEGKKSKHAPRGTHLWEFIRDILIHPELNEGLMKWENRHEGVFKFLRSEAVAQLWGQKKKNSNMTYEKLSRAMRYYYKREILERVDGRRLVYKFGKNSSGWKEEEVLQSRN
Method in brief: as §1

ETV1 = ETV1 (Homo sapiens, UniProt P50549 1-477); details: protein: recombinant; tags: N-terminal GST; dsDNA, one strand shown
Sequence of ETV1 (P50549 whole entry): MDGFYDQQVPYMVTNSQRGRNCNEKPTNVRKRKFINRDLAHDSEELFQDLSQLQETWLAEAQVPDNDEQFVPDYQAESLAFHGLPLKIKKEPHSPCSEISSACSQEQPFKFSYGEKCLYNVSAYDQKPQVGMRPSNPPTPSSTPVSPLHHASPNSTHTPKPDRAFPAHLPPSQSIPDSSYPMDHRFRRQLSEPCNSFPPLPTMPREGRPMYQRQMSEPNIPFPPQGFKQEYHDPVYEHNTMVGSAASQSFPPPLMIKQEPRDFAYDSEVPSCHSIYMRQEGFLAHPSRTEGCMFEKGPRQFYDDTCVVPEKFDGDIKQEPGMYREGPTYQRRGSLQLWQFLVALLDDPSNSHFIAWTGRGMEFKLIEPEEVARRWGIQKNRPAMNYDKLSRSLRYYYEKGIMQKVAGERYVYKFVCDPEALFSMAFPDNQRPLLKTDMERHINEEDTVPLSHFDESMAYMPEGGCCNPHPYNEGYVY
Method in brief: as §1

TGGTAG
binding signal (FLI1): 1.1 fold enrichment (6-mer frequency, TF over GST control) | binding signal (ELK1): 1.02 fold enrichment (6-mer frequency, TF over GST control) | binding signal (GABPA): 1.08 fold enrichment (6-mer frequency, TF over GST control) | binding signal (ERG): 1 fold enrichment (6-mer frequency, TF over GST control) | binding signal (ELF1): 1.05 fold enrichment (6-mer frequency, TF over GST control) | binding signal (EHF): 1.11 fold enrichment (6-mer frequency, TF over GST control) | binding signal (SPI1): 1.03 fold enrichment (6-mer frequency, TF over GST control) | binding signal (SPIB): 1.15 fold enrichment (6-mer frequency, TF over GST control) | binding signal (ELK3): 1.11 fold enrichment (6-mer frequency, TF over GST control) | binding signal (ETV5): 1.07 fold enrichment (6-mer frequency, TF over GST control) | binding signal (HSF1): 1.06 fold enrichment (6-mer frequency, TF over GST control) | binding signal (SPIC): 1.08 fold enrichment (6-mer frequency, TF over GST control) | binding signal (ELF4): 1.11 fold enrichment (6-mer frequency, TF over GST control) | binding signal (ELK4): 1.37 fold enrichment (6-mer frequency, TF over GST control) | binding signal (ETV2): 1.04 fold enrichment (6-mer frequency, TF over GST control) | binding signal (ELF3): 1.13 fold enrichment (6-mer frequency, TF over GST control) | binding signal (ETV1): 1.05 fold enrichment (6-mer frequency, TF over GST control)
